Data taken from PubChem BioAssay AID618 (Sanford-Burnham Center for Chemical Genomics, 2007).
The campaign covered roughly 87,000 compounds. About 540 (0.62%) were called active. How the calls were made is not given here. Many of the other results were omitted from the sample, so actives are more common in it than they were. Results with a measured potency or affinity are listed apart.

Experiment: inhibitors of MT1-MMP promoter transcription, cell-based, luciferase reporter, luminescence (AID 618);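 further: actives suppress MT1-MMP promoter-driven transcription so potencies describe inhibitors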
Conditions: MT1-MMP promoter luciferase reporter cells

Row | Compound | outcome
1 | CCn1c(=NC(=O)CN2C(=O)CCC2=O)sc2c(C)cc(C)cc21 | inactive
2 | O=C(O)CCn1c(=S)oc2ccccc21 | inactive
3 | C/C(=C\C(=O)c1cccnc1)Nc1ccc(C(=O)O)cc1 | inactive
4 | COCCn1c(N)c(S(=O)(=O)c2cccs2)c2nc3ccccc3nc21 | inactive
5 | COCCCNS(=O)(=O)c1ccc2c(c1)CCN2C(C)=O | inactive
6 | Cc1cccc2cc(CN(Cc3cccs3)C3(c4nnnn4C4CCCC4)CCCC3)c(=O)[nH]c12 | inactive
7 | OCCN1CCN(Cc2cc(Cl)c3cccnc3c2O)CC1 | inactive
8 | CC(=O)c1c(C)[nH]c(C(=O)Nc2cc(C)cc(C)c2)c1C | inactive
9 | CNc1nnc(-c2cccc(N(C)C)c2)s1 | inactive
10 | CN1CCC(C2(O)c3ccccc3CSc3sccc32)CC1 (stereo not drawn) | inactive
11 | Cc1ccc(-c2nc(N/N=C/c3cccnc3)c3ccccc3n2)cc1 | inactive
12 | Cc1ccc2[nH]c(-c3ccccc3)cc(=O)c2c1 | active
13 | CC(=O)NC(C1C(=O)CC(C)(C)CC1=O)(C(F)(F)F)C(F)(F)F | inactive
14 | COc1nc(-c2ccc(C)cc2)ccc1-c1noc(-c2ccco2)n1 | inactive
15 | COc1ccccc1N1CCN(C(=O)CSc2nc(-c3ccco3)cc(C(F)(F)F)n2)CC1 | inactive
16 | CCOC(=O)CS(=O)(=O)c1nc(-c2ccc(F)cc2)cc(C(F)(F)F)n1 | active
17 | Nc1nc(-c2ccccc2)cs1 | inactive
18 | CCOC(=O)CSc1nnc(CNC(=O)c2ccc(OC)cc2OC)n1-c1ccc(OC)cc1 | inactive
19 | COC(=O)Cc1ccc(NC(=O)c2ccc(Br)o2)cc1 | inactive
20 | c1ccc(CN2CCN(c3nc4ccccc4c4ccccc34)CC2)cc1 | inactive
21 | O=C(Nc1cccc(Cl)c1N1CCCC1)c1ccc(Br)o1 | inactive
22 | OCCNc1nc(Nc2ccccc2)nc2ccccc12 | inactive
23 | O=C(CNC(=O)C1CCCCC1)NCCCO | inactive
24 | O=C(CCl)N(c1ccccc1)c1c[nH]c2ccccc12 | active
25 | Clc1c(CSc2nc3ccccc3o2)nc2sccn12 | inactive

Row | Compound | outcome
26 | O=C(CSc1nnc(COc2ccc(F)cc2)o1)N1c2ccccc2CCc2ccccc21 | inactive
27 | COc1ccc(S(=O)(=O)Cc2ccc(C(=O)N3CCc4ccccc4C3)o2)cc1 | inactive
28 | O=C(Nc1ncc(Cc2ccccc2)s1)C1COc2ccccc2O1 (stereo not drawn) | inactive
29 | Cc1cc(=O)[nH]c(-n2nc(C)cc2C)n1 | inactive
30 | CCn1c(=O)cc(SCC(=O)N2CCCCC2)c2ccccc21 | inactive
31 | Nc1c(C(=O)Nc2ccccc2)sc2nc3c(c(-c4ccco4)c12)CCC3 | inactive
32 | Cc1sc2ncnc(Oc3ccc(-n4ccnc4)cc3)c2c1C | inactive
33 | CCCCS(=O)(=O)/C=C/[C@H]1[C@H](S(=O)(=O)CCCC)[C@H]2C=C[C@@H]1C2 | inactive
34 | O=C(CNS(=O)(=O)c1ccccc1)NCc1ccccn1 | inactive
35 | CCOC(=O)C(NC(=O)CC(C)C)(Nc1cc(C)on1)C(F)(F)F (stereo not drawn) | inactive
36 | COc1ccc(NC(=O)C2C(=O)N(C)C3(C)CC2c2ccccc2O3)cc1 (stereo not drawn) | inactive
37 | CCSc1nc(N)c(C#N)c(-c2ccco2)c1C#N | inactive
38 | CCCCN(C)C(=O)c1oc2ccc(S(=O)(=O)N3CCCCCC3)cc2c1C | inactive
39 | O=C(Nc1nccs1)c1ccc(COc2ccccc2Br)o1 | inactive
40 | Cc1cc(C(=O)Nc2ccc3c(c2)OCCO3)co1 | inactive
41 | CSc1ccccc1C(=O)Nc1nccs1 | inactive
42 | CCCCOC(=O)C1C2C=C[C@]3(CN(CCCOC)C(=O)[C@H]13)O2 (stereo partly drawn) | inactive
43 | CCOc1ccc(N(CC(=O)Nc2ccccc2C)S(=O)(=O)c2c(C)noc2C)cc1 | active
44 | CN(C)S(=O)(=O)N1CCN(C(=O)N2CCOCC2)CC1 | inactive
45 | Cc1cccc(-c2c3c(=O)n(C)c(=O)n(C)c3c3c(C)cc(C)nn23)c1 | inactive
46 | COc1cccc(-c2ccc(C#N)c(OC(=O)c3ccc(Cl)cc3)n2)c1 | inactive
47 | Cc1cccc(-n2ncc(C#N)c2N)c1 | inactive
48 | CCN(CC)c1ccc2cc(C(=O)Nc3ccc(-n4cnnn4)c(OC)c3)c(=O)oc2c1 | inactive
49 | COc1ccc(-c2noc(CCC(=O)NCCCN3CCC(Cc4ccccc4)CC3)n2)cc1 | inactive
50 | Nc1cccc(-c2nc3ccc(N)cc3s2)c1 | active

Row | Compound | outcome
51 | CCCc1cc(C(=O)Nc2cc(OC)c(Cl)cc2OC)no1 | inactive
52 | O=C(CSc1nnc(-c2ccccc2)n1Cc1ccco1)Nc1ccc(S(=O)(=O)N2CCCC2)cc1 | inactive
53 | Clc1ccccc1CSc1nnc(Cn2cnc3ccccc32)n1-c1ccccc1 | inactive
54 | COc1ccc2[nH]c3c(c2c1)CCn1c-3nc2ccccc2c1=O | active
55 | O=C(Nc1ccc(Cc2ccncc2)cc1)c1ccc(S(=O)(=O)N2CCOCC2)cc1 | inactive
56 | CCOC(=O)c1c(C)sc2c1N(C(=O)CCl)c1cc(Cl)ccc1S2 | active
57 | CCn1c(C)nc2cc(S(=O)(=O)N3CCCC3)ccc21 | inactive
58 | CCOc1cc(/C=N/N=C(/N)c2nonc2N)cc(Br)c1OCc1ccc(Cl)cc1 | inactive
59 | O=C(c1csc2c1CCCC2)N1CCN(c2ncccn2)CC1 | inactive
60 | CCOc1ccccc1N1CCN(C(=O)C2c3ccccc3Oc3ccccc32)CC1 | inactive
61 | N#Cc1c(NC(=O)CSc2nc(N)cc(=O)[nH]2)sc2c1CCCCCC2 | inactive
62 | O=c1c2ccccc2cnn1-c1nc2ccccc2s1 | active
63 | Cc1nn2c(CN(C(=O)c3ccco3)c3ccccc3)nnc2c2ccccc12 | inactive
64 | O=C(CSc1nc2ccccc2s1)CSc1nc2ccccc2s1 | inactive
65 | CCN(Cc1ccccc1)S(=O)(=O)c1ccc2oc(C(=O)O)c(C)c2c1 | inactive
66 | Cc1nc2ccccc2c(=O)n1/N=C/c1ccc(N(C)C)cc1 | inactive
67 | CC(C)C(=O)Nc1ccc2oc(-c3cc(F)c(F)cc3Cl)nc2c1 | inactive
68 | CCCc1[nH]n(-c2nc3ccccc3s2)c(=O)c1C=NCC(C)C | inactive
69 | CCOC(=O)c1cc(C)sc1NC(=O)CCC(=O)O | inactive
70 | O=C(CSc1nnc(Cc2ccccc2)o1)NC1CCCCC1 | inactive
71 | CC(C)c1ccc(OCc2nc(-c3ccccn3)no2)c(Br)c1 | inactive
72 | CS(=O)(=O)c1ccc2nc(NC(=O)c3ccco3)sc2c1 | inactive
73 | Cc1ccc2oc(Nc3nc(C)cc(C)n3)nc2c1 | inactive
